In the supplement of paper PMC8183993 one finds nuclei count data, which are given here for 25 molecules.

± gives the standard deviation of the averaged measurements. The full ranking holds about 3,200 compounds; the median of “nuclei count (viability) relative to DMSO” is about 99, and the lowest 2% start at about 16. This is one part of a sample in which the lowest values are shown more often than they occur.

The test system of this test is U2OS. Kind of test: nuclei count (viability) relative to DMSO (% of DMSO); higher = more viable cells. Particulars: 10 µM; 24 h. The procedure: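 Primary image-based screen in U2OS cells: compounds at 10 uM for 24 h, then a 1 h o-propargyl-puromycin (OPP) pulse, click labelling, and high-throughput microscopy. Mean cytoplasmic OPP intensity and nuclei count were normalised to DMSO wells within each plate (DMSO = 100) and averaged over triplicate plates.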
Regarding `N[C@@H](CS(=O)O)C(=O)O` [L-Cysteinesulfinic acid], the nuclei count is 102.

Molecule `CC1=NN(c2ccc(C)c(C)c2)C(=O)/C1=N\Nc1cccc(-c2cccc(C(=O)O)c2)c1O` displayed a nuclei count of 98.3.

For `C=CC(=O)Nc1cccc(Nc2nc(Nc3ccc(Oc4ccnc(C(=O)NC)c4)cc3)ncc2F)c1`, the nuclei count came to 63.4.

As to `C=CC(=O)Nc1cccc(Oc2nc(Nc3ccc(N4CCN(C)CC4)cc3OC)ncc2Cl)c1`, the nuclei count turned out to be 107.

`C=CC(=O)Nc1cccc(Sc2nc(Nc3ccc(N4CCN(C)CC4)cc3)ncc2Cl)c1`: the nuclei count came out at 13.6.

In turn, `CCC(=O)Nc1cccc(Oc2nc(Nc3ccc(N4CCN(C)CC4)cc3OC)ncc2Cl)c1` registered a nuclei count of 94.6.

`C=CC(=O)Nc1ccc2ncnc(Nc3cccc(Br)c3)c2c1` showed a nuclei count of 79.2 ± 4.8.

`C=CC(=O)Nc1cccc(Oc2nc(Nc3ccc(N4CCN(C)CC4)cc3)ncc2Cl)c1`: the nuclei count came to 6.24.

Regarding `NC1CCN(c2cccc(Cl)n2)CC1`, the nuclei count was determined as 103.

Consider `COC(=O)C1=C(C)NC(C)=C(C(=O)NCCCN2CCC(c3ccccc3)(c3ccccc3)CC2)C1c1ccc([N+](=O)[O-])cc1` (stereo not given), for which the nuclei count was determined as 55.1.

`O=C(O)CCc1ccc(NCc2cccc(Oc3ccccc3)c2)cc1`: the nuclei count was found to be 90.2.

As to `COC(C)(C)CCCC(C)C/C=C/C(C)=C/C(=O)O` (stereo not given) [Methoprene acid], the nuclei count is 105.

Turning to `COc1ccc(CN2C(=O)C(=O)c3cc(OC(F)(F)F)ccc32)cc1`, the nuclei count came out at 17.3.

`O=[N+]([O-])c1ccc2c(c1)S(=O)(=O)C=C2` [Stattic] had a nuclei count of 14.1.

`O=C1Nc2ccc([N+](=O)[O-])cc2C1=O` [5-Nitroisatin] gave a nuclei count of 99.

`CS(=O)(=O)Nc1ccc([N+](=O)[O-])cc1Oc1ccccc1` [Nimesulide] returned a nuclei count of 103 ± 6.9.

Regarding `CCCC[P+](CCCC)(CCCC)Cc1ccc(NC(=O)C(Cc2ccc3ccccc3c2)NC(=NC2CCCCC2)NC2CCCCC2)cc1` (stereo not given), the nuclei count was 94.1.

`CC(C)C[C@H](NC(=O)[C@@H](O)[C@H](N)Cc1ccccc1)C(=O)O` [Bestatin] displayed a nuclei count of 94.4.

Turning to `CC(C)C[C@H](NC(=O)[C@H](Cc1ccccc1)NC(=O)c1cnccn1)B(O)O` [Bortezomib (Velcade)], the nuclei count came to 7.65.

`Nc1nc(NCCc2ccc(O)cc2)nc2nc(-c3ccco3)nn12` returned a nuclei count of 114.

The molecule `CCCOc1ccn2c(C(C)=O)cc(-c3ccccc3S(C)(=O)=O)c2c1` yielded a nuclei count of 96.4.

Regarding `Cc1cc(=O)n(C)c2cc(N3C(=O)CC[C@H](NS(=O)(=O)CC(C)C)[C@H]3c3ccc(Cl)cc3)ccc12`, the nuclei count stood at 104.

For `COCCCN1CCC(NC(=O)c2cc(Cl)c(N)c3c2OCC3)CC1` [Prucalopride], the nuclei count came out at 103.

Take `O=c1[nH]nc(Sc2ncc([N+](=O)[O-])s2)n1-c1ccc2c(c1)OCCO2`: the nuclei count came out at 6.42 ± 2.8.

For the molecule `O=C1NCCN1c1ncc([N+](=O)[O-])s1` [Niridazole], the nuclei count is 90.4.
